Experimental data from PubChem BioAssay.
Results filed as inconclusive are left out. Activity calls are given as the source filed them.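 Rule for the calls, unless noted: active = viability at or below 27.92% in each of two runs, the all-compound median minus 4 SD; inconclusive = no clear call, values can overlap the other calls; inactive = the rest.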

Assays:
[1] = SK-BR-3 cell growth inhibitors, pilot screen, 24 h, human (AID 572;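 active = viability at or below 10% of carrier control in both of two separate runs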;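 note: compound exposure lasted between 18 and 24 h rather than exactly 24 h; 100% = carrier-treated control wells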); conditions: SK-BR-3 viability, CellTiter-Glo luminescence, at 10 µM, stronger effect = lower value
[2] = HUVEC growth inhibition – cell-based, human, primary screen (AID 575;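 active = viability at or below 30% in both replicate assays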;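 note: 100% = median of untreated cell wells with 0.1% DMSO on each plate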); conditions: HUVEC proliferation, CellTiter-Glo luminescence, 72 h; at 10 µM; stronger effect = lower value
[3] = growth inhibitors of H69AR lung tumor, primary screen, human, duplicate replicates (AID 580;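 active = viability at or under a set limit in both replicates, limit being median viability minus 3 SD, cut at about 48% in these data, passing the limit was not always enough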;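 note: 100% = mean luminescence of untreated wells and 0% = no signal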); conditions: H69AR lung tumor cells viability, ATP luminescence, 72 h; at 10 µM; stronger effect = lower value
[4] = reversal of MRP1-mediated doxorubicin resistance, pilot screen, H69AR cells, doxorubicin co-treatment (AID 601;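 active = viability loss from added drug above about 55%, and viability with drug at most 40%, in both replicates, limit read from the data, passing the limit was not always enough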); conditions: CellTiter-Glo, 72 h, at 10 µM; for differential viability (reversal): stronger effect = higher value
[5] = 384-well plate pilot, post-Golgi transport modulator project, inhibition of yeast transport mutant growth (AID 636; in the data active = inhibition above about 31%); conditions: absorbance 615 nm, about 18 h, stronger effect = higher value
[6] = growth suppression of yeast trafficking mutant, preliminary HTS, modulators of trafficking downstream of Golgi apparatus project, 1536-format plate, OD 615 nm (AID 637; in the data active = inhibition above about 30%); conditions: yeast transport mutant growth, absorbance 615 nm, 18 h; stronger effect = higher value
[7] = OD615 S. cerevisiae growth inhibition, permissive medium, pilot counter-assay, permissive growth control for S. cerevisiae lifespan shortening project (AID 705;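 active = growth inhibition above 25% in both replicates, a cutoff set 3 SD above the mean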); conditions: OD615, 24 h, at 10 µM, stronger effect = higher value
[8] = Restrictive medium S. cerevisiae growth inhibition, OD615, pilot screen of yeast lifespan reduction project, restrictive growth control (AID 706;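 active = growth inhibition above a set limit, 3 SD over mean compound inhibition, in both replicates, cut at about 43% in these data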;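 note: modified DeaD lifespan yeast strain shifted to restrictive glucose medium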); conditions: OD615, 48 h, at 10 µM, stronger effect = higher value
[9] = viability gain of MRP-1-high H69AR cells under doxorubicin, pilot screen, MRP-1 activator project, CellTiter-Glo, duplicate (AID 807;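 active = viability increase at or above a cutoff of the median across tested compounds plus 3 SD, cut at about 8.5% in these data, passing the limit was not always enough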;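 note: compound pretreatment 18-22 h then 72 h combined with doxorubicin; 0% = doxorubicin alone and 100% = vehicle without doxorubicin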); conditions: H69AR viability with doxorubicin, CellTiter-Glo luminescence; at 10 µM; stronger effect = higher value
[10] = growth suppression of beta-catenin knockout HCT116, pilot screen, human colon tumor cells (AID 823;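 active = cell viability at or below a set limit in both duplicate runs, the limit being the all-compound median minus 4 SD, cut at about 23% in these data, passing the limit was not always enough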;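 note: 0% = wells killed by 20 µM Hyamine and 100% = untreated DMSO cell wells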); conditions: CellTiter-Glo, 60 h, at 10 µM, stronger effect = lower value
[11] = growth suppression of PTEN-deleted HCT116, pilot screen, cell-based, HCT116 clonal line, CellTiter-Glo (AID 824); conditions: 60 h, at 10 µM, stronger effect = lower value;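 note: 0% = 20 µM Hyamine control and 100% = vehicle cell control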
[12] = inhibitors of the yeast RAM network, pilot screen, dse1pr::URA3 reporter, 5-FOA selection (AID 869;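 active = inhibition over a set limit, the all-compound mean plus 3 SD, in both replicate runs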;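 note: 0% = DMSO wells with no growth and 100% = 10 µM 1-NA-PP1 with full growth; RAM network block rescues cells from 5-FOA so hits raise OD615 growth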); conditions: S. cerevisiae dse1pr::URA3 5-FOA growth, OD615, 2 d; at 10 µM; stronger effect = higher value; strain carries analog-sensitive mutant Cbk1 kinase
[13] = RAM signaling pathway blockade in yeast – S. cerevisiae, Pdr1DBD-CYC8 efflux-inhibited sensitized strain, primary screen (AID 1298;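 active = RAM network inhibition above 8.4% in each of two replicates, 3 SD over the compound average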;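 note: 0% = DMSO untreated cells without growth and 100% = 10 µM 1-NA-PP1 full growth; higher means more yeast growth rescued from 5-FOA killing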); conditions: S. cerevisiae cbk1-as DSE1-URA3 strain, 5-FOA growth OD615, 2 d; at 50 µM; stronger effect = higher value
[14] = H69AR cells + 2 uM doxorubicin, measured here: viability with 2 uM doxorubicin, stronger effect = lower value
[15] = H69AR cells, compound alone cytotoxicity

Compound | viability [1] | viability [2] | viability [3] | differential viability (reversal) ([4]; H69AR cells + 2 uM doxorubicin) | viability [4, 14] [%] | viability [4, 15] [%] | inhibition [5] | inhibition [6] | growth inhibition [7] | growth inhibition [8] | viability increase [9] | viability [10] | viability [11] | inhibition [12] | RAM network inhibition [13]
O=C(CCC(=O)OCC(=O)c1ccccc1)NC1CCCCC1 | 68% (inactive) | 108% (inactive) | 101% (inactive) | 14.9% (inactive) | 86.1 | 101 | -7.33% (inactive) | -5.82% (inactive) | -6.58% (inactive) | -5.45% (inactive) | -0.49% (inactive) | 93.6% (inactive) | 95.6% (inactive) | -0.295% (inactive) | 5.37% (inactive)
O=C(c1ccc2snnc2c1)N1CCOCC1 | 101% (inactive) | 90.2% (inactive) | 102% (inactive) | 12.8% (inactive) | 88.9 | 102 | -1.73% (inactive) | -0.55% (inactive) | 0.235% (inactive) | -15.9% (inactive) | 0.28% (inactive) | 102% (inactive) | 99.4% (inactive) | 1.69% (inactive) | 1.07% (inactive)
Cn1c(CSc2nc3ccccc3s2)nnc1SCC(=O)NCCN1CCOCC1 | 75% (inactive) | 97.6% (inactive) | 98.5% (inactive) | -3.51% (inactive) | 102 | 98.5 | 2.67% (inactive) | 10% (inactive) | 7.95% (inactive) | 32.4% (inactive) | -3.43% (inactive) | 92.9% (inactive) | 86.7% (inactive) | 0.27% (inactive) | 3.17% (inactive)
COc1ccc(N2CCN(C(=O)CSc3ccccc3)CC2)cc1 | 113% (inactive) | 103% (inactive) | 95.5% (inactive) | 12.5% (inactive) | 83 | 95.5 | -8.13% (inactive) | -2.18% (inactive) | 3.53% (inactive) | 11.6% (inactive) | -3.92% (inactive) | 93.2% (inactive) | 85.9% (inactive) | 1.16% (inactive) | 3.22% (inactive)
COc1cc(-c2nc(-c3ccncc3)no2)cc(OC)c1OC | 100% (inactive) | 101% (inactive) | 89.1% (inactive) | 1.12% (inactive) | 88 | 89.1 | -5.87% (inactive) | -2.18% (inactive) | -1.17% (inactive) | 11.1% (inactive) | -2.77% (inactive) | 103% (inactive) | 99.3% (inactive) | 2.17% (inactive) | 3.72% (inactive)
CCOC(=O)c1cc(NC(=O)SCC(=O)O)c(C)nc1C | 82% (inactive) | 123% (inactive) | 88.1% (inactive) | 2.72% (inactive) | 85.4 | 88.1 | 2.34% (inactive) | -1.64% (inactive) | 0.31% (inactive) | 0.73% (inactive) | 2.31% (inactive) | 96.1% (inactive) | 101% (inactive) | 0.56% (inactive) | 0.38% (inactive)
Cc1cc(NC(=O)CSc2nc3c(c(-c4cccnc4)c2C#N)CCC3)no1 | 65% (inactive) | 111% (inactive) | 90.9% (inactive) | 6.63% (inactive) | 84.3 | 90.9 | -5.6% (inactive) | -3.09% (inactive) | 2.25% (inactive) | 1.02% (inactive) | 0.51% (inactive) | 101% (inactive) | 98.5% (inactive) | 1.75% (inactive) | 5.05% (inactive)
O=C(O)CC(C(=O)Nc1cccc(C(F)(F)F)c1)C1CCCO1 (stereo not given) | 76% (inactive) | 108% (inactive) | 97.6% (inactive) | 3.26% (inactive) | 94.3 | 97.6 | -3.33% (inactive) | -8% (inactive) | -10.5% (inactive) | -6.54% (inactive) | 1.01% (inactive) | 104% (inactive) | 100% (inactive) | -0.115% (inactive) | 2.56% (inactive)
O=C(Nc1ncc(Cc2ccccc2)s1)C1CCCO1 (stereo not given) | 91.5% (inactive) | 84.3% (inactive) | 103% (inactive) | 10.9% (inactive) | 92.2 | 103 | -4.67% (inactive) | -9.34% (inactive) | -14.2% (inactive) | 3.14% (inactive) | 1.91% (inactive) | 103% (inactive) | 103% (inactive) | 0.015% (inactive) | -2.16% (inactive)
OC(CNCCc1ccccc1)c1ccccc1 (stereo not given) | 101% (inactive) | 101% (inactive) | 91.2% (inactive) | 9.8% (inactive) | 81.4 | 91.2 | -5.07% (inactive) | 2.36% (inactive) | -6.34% (inactive) | -6.08% (inactive) | -0.36% (inactive) | 95.4% (inactive) | 94.1% (inactive) | 0.865% (inactive) | 0.66% (inactive)
COc1ccccc1N1CCN(C(=O)C2CCN(S(=O)(=O)c3ccc(F)cc3)CC2)CC1 | 73% (inactive) | 70.8% (inactive) | 87.5% (inactive) | 6.62% (inactive) | 80.8 | 87.5 | -0.27% (inactive) | 8.55% (inactive) | -13.6% (inactive) | -1.89% (inactive) | -0.47% (inactive) | 81.2% (inactive) | 84% (inactive) | 1.03% (inactive) | 4.6% (inactive)
